According to PubChem BioAssay (NCATS):
Records with an inconclusive call do not appear. Calls of active or inactive are those of the source. Unless noted, the call rests on the fitted dose curve.

Columns and labels:
[1] = Primary qHTS for inhibitors of SARS-S pseudo-typed particle cell entry (AID 1479145); conditions: outcome: dose series up to 57.1 µM unless noted; further: nearly all actives have a fitted effect of over 45% in size; further: potency means the concentration at half of the fitted maximal effect
[2] = Primary qHTS for Huh7 cytotoxicity: counterscreen for inhibitors of MERS-S pseudotyped particle cell entry (AID 1479147); conditions: outcome: dose series up to 57.1 µM unless noted
[3] = Primary qHTS for Vero E6 cytotoxicity: counterscreen for inhibitors of SARS-S pseudo-typed particle cell entry (AID 1479150); conditions: outcome: dose series up to 57.1 µM unless noted
[4] = Cytotoxicity counterscreen for inhibitors of SARS-CoV-2 cell entry (AID 1645845); conditions: outcome: dose series up to 57.1 µM unless noted; further: nearly all actives have a fitted effect of over 50% in size
How it was run: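 ATP-content luminescence (ATPLite 1step, 15 min RT) read after 48 h compound exposure of Expi293F cells stably expressing human ACE2; normalized to cells-only wells and media-only wells.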

[5] = target: Cytochrome P450 2C9 (Homo sapiens) (UniProt P11712); test: qHTS Assay for Inhibitors and Substrates of Cytochrome P450 2C9 (AID 883; active means well fitted curve in the direction sought with a large enough effect; an effect the other way counts as inactive or inconclusive; further: potency means the concentration at half of the fitted maximal effect; nearly all actives have a fitted effect of over 60% in size)
How it was run: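 Turnover of Luciferin-H (100uM, KM) by 10nM human CYP2C9 was measured over 60 min at 37C with NADPH regeneration; inhibitors and some substrates reduce luminescence. Data normalized to sulphaphenazole 57uM.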

[6] = target: Cytochrome P450 3A4 (Homo sapiens) (UniProt P08684); test: qHTS Assay for Inhibitors and Substrates of Cytochrome P450 3A4 (AID 884; active means well fitted curve in the direction sought with a large enough effect; an effect the other way counts as inactive or inconclusive; further: potency means the concentration at half of the fitted maximal effect; nearly all actives have a fitted effect of over 50% in size)
How it was run: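 Luminescent readout of luciferin produced by CYP3A4 (20 nM) dealkylation of Luciferin-PPXE, 25 uM (its KM). NADPH-driven reaction ran 60 min at RT after 10 min compound preincubation; data scaled to 57 uM ketoconazole as 100% inhibition.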

[7] = target: Cytochrome P450 3A4 (Homo sapiens) (UniProt P08684); test: qHTS Assay for Activators of Cytochrome P450 3A4 (AID 885; active means well fitted curve in the direction sought with a large enough effect; an effect the other way counts as inactive or inconclusive; further: nearly all actives have a fitted effect of over 65% in size)
How it was run: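 Using 20nM recombinant human CYP3A4 in potassium phosphate (200mM), substrate Luciferin-PPXE at 25uM, luminescent luciferin detection followed a 60-min RT NADPH reaction; data scaled to 57 uM ketoconazole.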

[8] = target: Cytochrome P450 2D6 (Homo sapiens) (UniProt P10635); test: qHTS Assay for Inhibitors and Substrates of Cytochrome P450 2D6 (AID 891; active means well fitted curve in the direction sought with a large enough effect; an effect the other way counts as inactive or inconclusive; further: potency means the concentration at half of the fitted maximal effect; nearly all actives have a fitted effect of over 60% in size)
How it was run: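 Luminescent read-out of luciferin formed by 5 nM human CYP2D6 demethylating 30 uM Luciferin-ME EGE (Km level) over 60 min at room temperature after NADPH regeneration addition. Data normalized to full inhibition by 1.43 uM quinidine.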

[9] = target: Peroxisome proliferator-activated receptor delta (Homo sapiens) (UniProt Q03181); test: qHTS assay for small molecule agonists of peroxisome proliferator-activated receptor delta signaling (AID 588534)
How it was run: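 Agonist-mode qHTS; reporter cells, 5 hrs 37 C pre-incubation; compound titration, 18 hrs 37 C; CCF4 dye, 2 hrs RT; fluorescence read. EC50/efficacy via Hill fit.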

[10] = VSVG counterscreen qHTS to identify inhibitors of SARS-CoV-2 cell entry (AID 1645847); further: potency means the concentration at half of the fitted maximal effect; nearly all actives have a fitted effect of over 65% in size
How it was run: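 Luminescence from a luciferase reporter, normalised to bald particle and VSV-G pseudotyped particle wells, is the read-out. Cells are HEK293 expressing human ACE2, exposed to compound 1 h before a 48 h particle infection at 37 °C.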

[11] = Confirmatory qHTS to identify inhibitors of SARS-CoV-2 cell entry (AID 1645844); further: potency means the concentration at half of the fitted maximal effect; nearly all actives have a fitted effect of over 45% in size
How it was run: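 Luminescence entry read-out after 48 h: spike-pseudotyped MLV particles (Wuhan-Hu-1, 19-aa C-terminal truncation) added to compound-pretreated (1 h) HEK293-ACE2 cells; Data were normalised to bald PP and spike PP wells.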

[12] = Primary qHTS to identify inhibitors of SARS-CoV-2 cell entry (AID 1645846); conditions: SARS-CoV-2 pseudovirus cell entry assay, luminescence; activity change, negative = inhibition: at 57.1 µM (top of the series) unless noted; further: nearly all actives have a fitted effect of over 45% in size
How it was run: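 Inhibition of spike-mediated entry was scored in human ACE2-transfected Expi293F cells. Particles were MLV-pseudotyped with Wuhan-Hu-1 S carrying a 19-aa C-terminal deletion; signal was luciferase after two days, scaled between spike PP and fusion-protein-free PP.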

[13] = Primary qHTS for inhibitors of MERS-S pseudo-typed particle cell entry (AID 1479149); conditions: outcome: dose series up to 57.1 µM unless noted; further: nearly all actives have a fitted effect of over 60% in size
[14] = target: Glutathione peroxidase 1 (Homo sapiens) (UniProt P07203); test: Primary qHTS Assay for Inhibitors of Recombinant Selenoprotein Glutathione Peroxidase 1 (GPX1) (AID 1845191; active means well fitted curve in the direction sought with a large enough effect; an effect the other way counts as inactive or inconclusive; further: nearly all actives have a fitted effect of over 65% in size)
How it was run: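 NADPH consumption tracked by fluorescence at 340/450 nm between t=0 and t=15 min, room temperature. Final mix: 10 nM GPX1, 100 nM glutathione reductase, 1 mM GSH, 0.5 mM NADPH, 0.5 mM cumene hydroperoxide, 0.01% BSA; 30 min compound–enzyme preincubation.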

[15] = target: Phospholipid hydroperoxide glutathione peroxidase GPX4 (Homo sapiens) (UniProt P36969); test: Primary qHTS Assay for Inhibitors of Recombinant Selenoprotein Glutathione Peroxidase 4 (GPX4) (AID 1845192; active means well fitted curve in the direction sought with a large enough effect; an effect the other way counts as inactive or inconclusive; further: nearly all actives have a fitted effect of over 65% in size)
How it was run: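 NADPH consumption followed by fluorescence at 340/450 nm, t=0 and after 15 min at room temperature. Reaction started with cumene hydroperoxide (0.5 mM final) after 30 min compound–GPX4 preincubation; final 200 nM GPX4, 100 nM GR, 1 mM GSH, 0.5 mM NADPH.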

Cytochrome P450 3A4 (Homo sapiens), sequence (P08684 whole entry, looked up): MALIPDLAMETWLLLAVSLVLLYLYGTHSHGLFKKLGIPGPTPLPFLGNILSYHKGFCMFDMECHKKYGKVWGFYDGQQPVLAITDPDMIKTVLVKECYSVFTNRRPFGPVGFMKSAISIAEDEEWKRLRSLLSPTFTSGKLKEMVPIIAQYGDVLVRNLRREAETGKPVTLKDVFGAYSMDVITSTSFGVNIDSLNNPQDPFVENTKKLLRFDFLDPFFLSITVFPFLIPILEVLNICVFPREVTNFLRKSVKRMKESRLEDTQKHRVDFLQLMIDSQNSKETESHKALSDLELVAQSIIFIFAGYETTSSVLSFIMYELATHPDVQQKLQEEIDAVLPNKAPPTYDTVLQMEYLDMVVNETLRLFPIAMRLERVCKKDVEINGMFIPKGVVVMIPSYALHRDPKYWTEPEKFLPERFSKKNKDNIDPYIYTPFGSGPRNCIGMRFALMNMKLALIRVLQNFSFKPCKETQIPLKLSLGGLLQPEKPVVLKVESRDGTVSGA
Phospholipid hydroperoxide glutathione peroxidase GPX4 (Homo sapiens), sequence (P36969 whole entry, looked up): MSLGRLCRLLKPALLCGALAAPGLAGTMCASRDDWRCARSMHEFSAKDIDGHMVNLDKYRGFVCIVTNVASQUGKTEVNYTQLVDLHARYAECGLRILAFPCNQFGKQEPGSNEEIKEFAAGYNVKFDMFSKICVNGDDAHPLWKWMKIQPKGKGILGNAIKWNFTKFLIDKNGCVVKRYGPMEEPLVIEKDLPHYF
Cytochrome P450 2C9 (Homo sapiens), sequence (P11712 whole entry, looked up): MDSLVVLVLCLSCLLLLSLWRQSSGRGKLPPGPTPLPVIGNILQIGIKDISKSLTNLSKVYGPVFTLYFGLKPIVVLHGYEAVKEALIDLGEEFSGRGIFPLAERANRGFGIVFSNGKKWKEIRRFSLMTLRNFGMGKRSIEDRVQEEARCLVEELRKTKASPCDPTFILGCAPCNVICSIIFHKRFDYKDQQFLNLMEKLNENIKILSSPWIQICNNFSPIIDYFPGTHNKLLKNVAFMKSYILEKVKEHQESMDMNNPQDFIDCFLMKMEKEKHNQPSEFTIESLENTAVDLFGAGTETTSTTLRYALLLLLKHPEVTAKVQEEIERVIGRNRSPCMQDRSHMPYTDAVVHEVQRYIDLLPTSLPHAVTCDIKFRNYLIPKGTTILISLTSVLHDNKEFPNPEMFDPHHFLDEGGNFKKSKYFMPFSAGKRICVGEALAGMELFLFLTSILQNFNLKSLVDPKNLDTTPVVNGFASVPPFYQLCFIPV
Glutathione peroxidase 1 (Homo sapiens), sequence (P07203 whole entry, looked up): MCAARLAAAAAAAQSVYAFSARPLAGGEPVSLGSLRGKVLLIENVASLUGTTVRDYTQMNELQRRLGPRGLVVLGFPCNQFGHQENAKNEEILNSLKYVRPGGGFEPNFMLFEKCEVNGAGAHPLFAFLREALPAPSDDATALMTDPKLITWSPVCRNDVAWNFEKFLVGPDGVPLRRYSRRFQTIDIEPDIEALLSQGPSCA
Cytochrome P450 2D6 (Homo sapiens), sequence (P10635 whole entry, looked up): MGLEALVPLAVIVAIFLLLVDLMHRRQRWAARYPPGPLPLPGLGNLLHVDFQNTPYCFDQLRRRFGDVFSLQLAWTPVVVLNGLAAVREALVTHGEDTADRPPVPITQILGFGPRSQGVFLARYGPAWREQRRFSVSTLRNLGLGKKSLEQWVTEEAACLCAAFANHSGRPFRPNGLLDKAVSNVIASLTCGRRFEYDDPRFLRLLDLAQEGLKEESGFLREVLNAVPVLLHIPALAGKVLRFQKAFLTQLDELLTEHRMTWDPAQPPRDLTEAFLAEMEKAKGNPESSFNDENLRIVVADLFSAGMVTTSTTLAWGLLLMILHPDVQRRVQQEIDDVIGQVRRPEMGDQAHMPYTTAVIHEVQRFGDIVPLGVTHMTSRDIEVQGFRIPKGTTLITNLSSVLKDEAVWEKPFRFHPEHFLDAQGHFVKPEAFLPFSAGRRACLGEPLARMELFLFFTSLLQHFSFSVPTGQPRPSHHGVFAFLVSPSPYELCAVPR
Peroxisome proliferator-activated receptor delta (Homo sapiens), sequence (Q03181 whole entry, looked up): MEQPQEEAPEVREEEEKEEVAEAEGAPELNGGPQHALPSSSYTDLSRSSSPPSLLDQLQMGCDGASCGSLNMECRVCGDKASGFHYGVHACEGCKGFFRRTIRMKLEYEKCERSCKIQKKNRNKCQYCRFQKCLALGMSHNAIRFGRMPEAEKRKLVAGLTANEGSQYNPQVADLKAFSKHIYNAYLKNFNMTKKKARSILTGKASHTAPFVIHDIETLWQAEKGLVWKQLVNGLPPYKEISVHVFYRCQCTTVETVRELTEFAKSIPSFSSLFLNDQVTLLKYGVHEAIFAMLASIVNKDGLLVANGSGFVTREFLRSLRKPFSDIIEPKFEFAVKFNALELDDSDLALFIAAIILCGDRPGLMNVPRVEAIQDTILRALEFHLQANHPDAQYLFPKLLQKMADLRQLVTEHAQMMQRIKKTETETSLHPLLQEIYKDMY

COC(=O)N[C@H](C(=O)N1CC2(CC2)C[C@H]1c1ncc(-c2ccc3c(c2)C(F)(F)c2cc(-c4ccc5nc([C@@H]6[C@H]7CC[C@H](C7)N6C(=O)[C@@H](NC(=O)OC)C(C)C)[nH]c5c4)ccc2-3)[nH]1)C(C)C
inactive: Potency [1] | Potency [2] | Potency [3] | Potency [4]

CCOc1ccc2c(c1)C(C)=CC(C)(C)N2
active: Potency [5] 2 µM | Potency [6] 15.8 µM | Potency [8] 2.51 µM | Potency [10] 55.5 µM
inactive: Potency [7] | outcome [9] | Potency [1] | Potency [2] | Potency [3] | Potency [4]

C=C[C@]1(C)C[C@@H](OC(=O)CSCCN(CC)CC)[C@]2(C)[C@H](C)CC[C@]3(CCC(=O)[C@H]32)[C@@H](C)[C@@H]1O
inactive: Potency [2] | Potency [3]
active: Potency [1] 20 µM | Potency [11] 3.04 µM | Potency [10] 15.2 µM

CN1C(CC(=O)c2ccccc2)CCCC1CC(O)c1ccccc1 (stereo not drawn)
inactive: Potency [1] | Potency [2] | Potency [3] | Potency [4]
active: Potency [10] 3.83 µM

C=C1/C(=C/C=C2\CCC[C@]3(C)[C@@H]([C@H](C)CCCC(O)(C(F)(F)F)C(F)(F)F)CC[C@@H]23)C[C@@H](O)C[C@@H]1O
inactive: Potency [1] | Potency [2] | Potency [3]

CC[C@H]1OC(=O)[C@H](C)[C@@H](O[C@H]2C[C@@](C)(OC)[C@@H](O)[C@H](C)O2)[C@H](C)[C@@H](O[C@@H]2O[C@H](C)C[C@H](N(C)C)[C@H]2O)[C@](C)(OC)C[C@@H](C)C(=O)[C@H](C)[C@@H](O)[C@]1(C)O
inactive: Potency [1] | Potency [2] | Potency [3]

CC1(C)C(/C=C/C=C/C=C/C=C2/N(CCCCS(=O)(=O)O)c3ccc4ccccc4c3C2(C)C)=[N+](CCCCS(=O)(=O)[O-])c2ccc3ccccc3c21
inactive: Potency [1] | Potency [2] | Potency [3] | Potency [4]

CC[C@@]1(O)C(=O)OCc2c1cc1n(c2=O)Cc2c-1nc1cc(F)c(C)c3c1c2[C@@H](N)CC3
inactive: Potency [1] | Potency [2]
-94.1%: activity change, negative = inhibition [12]

C=C[C@@H]1C[C@]1(NC(=O)[C@@H]1C[C@@H](Oc2ncc(OC)c3ccc(Cl)cc23)CN1C(=O)[C@@H](NC(=O)OC(C)(C)C)C(C)(C)C)C(=O)NS(=O)(=O)C1CC1
inactive: Potency [1] | Potency [2] | Potency [3]
active: Potency [10] 10.8 µM

CCCCCCCCCC(=O)OC1(c2ccc(Cl)cc2)CCN(CCCC(=O)c2ccc(F)cc2)CC1
inactive: Potency [1] | Potency [2] | Potency [3] | Potency [4]

C[C@H]1C[C@H]2[C@H]3CCC4=CC(=O)C=C[C@]4(C)[C@@]3(F)[C@@H](O)C[C@]2(C)[C@@]1(OC(=O)c1ccccc1)C(=O)CO
inactive: Potency [1] | Potency [2] | Potency [3] | Potency [4]

CN(C(=O)/C=C/c1ccoc1)[C@@H]1CC[C@@]2(O)[C@H]3Cc4ccc(O)c5c4[C@@]2(CCN3CC2CC2)[C@H]1O5
inactive: Potency [1] | Potency [13] | Potency [3] | Potency [4] | Potency [12] | Potency [14] | Potency [15]

N#Cc1c(N2C[C@@H]3NCCO[C@H]3C2)c(F)cc2c(=O)c(C(=O)O)cn(C3CC3)c12
inactive: Potency [1] | Potency [2] | Potency [3]

CNCC(=O)OCc1cccnc1N(C)C(=O)OC(C)[n+]1cnn(C[C@](O)(c2cc(F)ccc2F)[C@@H](C)c2nc(-c3ccc(C#N)cc3)cs2)c1 (stereo partly drawn)
inactive: Potency [1] | Potency [2] | Potency [3] | Potency [4]
